Test results: PubChem BioAssay
Calls of active or inactive are those of the source.

Key:
[1] = system: XIP peptide (Xip251-270) binding; assay: small-molecule binders of XIP peptide, primary screen, biochemical, small-molecule microarray, fluorescence 635/667 nm, 0.1 µg/mL protein (AID 1182); conditions: fluorescent protein binding, 635 nm, higher = more signal, called active from +8 up or from −8 down
XIP peptide (Xip251-270) = assay: small-molecule binders of XIP peptide, primary screen, biochemical, small-molecule microarray, fluorescence 635/667 nm, 0.5 µg/mL protein (AID 1183); conditions: small-molecule microarray binding, fluorescence 635 nm; higher = more signal
[2] = Plasmodium falciparum growth inhibition, primary screen, strain 3D7, DAPI fluorescence, 100 nL (AID 1184);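 note: parasites grown inside human red blood cells in medium with human serum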; conditions: P. falciparum 3D7 growth, 3 d, higher = more signal
[3] = molecular target: Homeobox protein Hox-A13 (Mus musculus) (UniProt Q62424); assay: inhibitors of HoxA13-DNA binding, primary screen, biochemical, fluorescence polarization, labeled oligonucleotide (AID 1185); conditions: 15 min, higher = more signal, called active from +8 up or from −8 down
Chain of Homeobox protein Hox-A13 (Mus musculus) (Q62424 whole entry, looked up): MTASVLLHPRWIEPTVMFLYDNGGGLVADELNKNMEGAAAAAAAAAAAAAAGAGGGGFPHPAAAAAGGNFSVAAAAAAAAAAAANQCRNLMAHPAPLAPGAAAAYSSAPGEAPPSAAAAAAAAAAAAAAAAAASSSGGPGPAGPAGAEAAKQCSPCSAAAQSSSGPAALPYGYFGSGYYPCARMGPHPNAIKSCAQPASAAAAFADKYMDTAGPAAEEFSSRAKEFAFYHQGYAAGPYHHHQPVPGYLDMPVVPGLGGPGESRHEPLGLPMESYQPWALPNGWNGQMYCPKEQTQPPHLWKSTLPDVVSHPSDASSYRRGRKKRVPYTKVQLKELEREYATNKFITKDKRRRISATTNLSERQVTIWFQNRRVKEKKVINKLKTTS

SMILES | composite z-score [1] | composite z-score (XIP peptide (Xip251-270)) | z-score [2] | z-score [3]
C=CC[C@@H]1C=C[C@H](ON=C(C)CCN2CCCCc3nc(C)c(C)cc32)[C@@H](CO)O1 | -0.167 (inactive) | 0.143 | -0.784 | -4.55 (inactive)
CCOC(=O)[C@H](CC(C)C)NC(=O)CCC1CC(OC(=O)NCc2ccc3c(c2)OCO3)CC2(CCCC(COC(=O)NCCOc3ccccc3)O2)O1 (stereo partly specified) | 0.24 (inactive) | 0.368 | -1.87 | -6.24 (inactive)
C=CC[C@@H]1C=C[C@H](Oc2ccc(C)cc2)[C@@H](COC(=O)NCc2cccc3ccccc23)O1 | -0.405 (inactive) | 0.427 | -0.517 | -0.901 (inactive)
CCN1C(=O)[C@H]2[C@H]3[C@H](O)[C@H](O)CC(=NOC[C@@H](O)COCc4ccco4)[C@H]3CC[C@H]2C1=O | 0.386 (inactive) | 0.505 | -0.0786 | 0.366 (inactive)
Cc1ccc(S(=O)(=O)N[C@@H]2COC(=O)CC=C[C@@H](C)[C@H](NS(=O)(=O)c3ccc(C)cc3)COC(=O)[C@H](C)NC(=O)CC=C[C@H]2C)cc1 | -0.668 (inactive) | -0.564 | -0.196 | -1.11 (inactive)
CC(C)=NOC(C)CN1CCCc2nc(C)c(C)cc21 (stereo unspecified) | 2.19 (inactive) | 0.522 | -0.225 | -8.04 (active)
COC(=O)CC=C1c2ccccc2[C@H](OC)[C@H]1C | -1.14 (inactive) | -0.302 | 0.406 | 0.281 (inactive)
CON(C)C(=O)c1nnc2c(n1)[nH]c1ccccc12 | -0.132 (inactive) | 0.755 | 0.763 | 0.447 (inactive)
O=C1C2=CC[C@H]3C(=O)N(C4CCCCC4)C(=O)[C@H]3[C@H]2[C@H](O)[C@@H]2O[C@H]12 | 0.381 (inactive) | -0.274 | -1.98 | -5.22 (inactive)
COC(=O)CC=C[C@@H](C)[C@@H](C=NOC(C)CN1CCCCc2nc(C)c(C)cc21)NS(=O)(=O)c1ccc(C)cc1 (stereo partly specified) | -0.598 (inactive) | -0.0903 | 0.453 | -0.327 (inactive)
O=C1[C@H]2[C@H]3[C@H](O)[C@H](O)CC(=NO[C@@H]4O[C@H](CO)[C@@H](O)[C@H](O)[C@H]4O)[C@H]3CC[C@H]2C(=O)N1c1ccc(F)cc1F | 0.391 (inactive) | 0.502 | -0.652 | -7.01 (inactive)
C[C@@H]1CC[C@H]2C(=O)N3[C@@H](CC[C@@H](C)[C@@H]3c3ccc(Br)cc3)C(=O)N2[C@H]1c1ccc(Br)cc1 | -0.22 (inactive) | 0.335 | -0.212 | -3.21 (inactive)
CCOC(=O)[C@H](CC(C)C)NC(=O)CCC1CC(OC(=O)NCc2ccc3c(c2)OCO3)CC2(CCCC(COC(=O)NCCOC)O2)O1 (stereo partly specified) | 0.685 (inactive) | 0.0552 | -1.99 | -5.34 (inactive)
C#CCCCON=C1C[C@@H](O)[C@@H](O)[C@@H]2[C@@H]3C(=O)N(C4CCCCC4)C(=O)[C@@H]3CC[C@@H]12 | 0.481 (inactive) | 0.0169 | 0.204 | -4.64 (inactive)
O=C1[C@H]2[C@H]3[C@H](O)[C@H](O)CC(=NOCc4ccccc4)[C@@H]3CC[C@H]2C(=O)N1c1cccc(Oc2ccccc2)c1 | 0.811 (inactive) | 0.123 | -0.129 | -1.24 (inactive)
CC(C)(C)N1C(=O)[C@H]2[C@H]3[C@H](O)[C@H](O)CC(=NOC[C@@H](O)COCc4ccco4)[C@H]3CC[C@H]2C1=O | 0.0133 (inactive) | 0.72 | -0.62 | 0.976 (inactive)
O=C1C2=CC[C@H]3C(=O)N(C[C@@H]4CCCO4)C(=O)[C@H]3[C@H]2[C@H](O)[C@@H]2O[C@H]12 | -0.14 (inactive) | 0.39 | -0.434 | -3.47 (inactive)
CCOC(=O)[C@H](Cc1ccccc1)NC(=O)CCC1CC(OC(=O)NCCc2ccc(F)cc2)CC2(CCCC(COC(=O)NCc3cccc(C(F)(F)F)c3)O2)O1 (stereo partly specified) | 0.966 (inactive) | 0.463 | -1.9 | -3.11 (inactive)
CCOC(=O)NN=C1C[C@@H](O)[C@@H](O)[C@@H]2[C@@H]3C(=O)N(c4ccc(F)cc4F)C(=O)[C@@H]3CC[C@H]12 | 0.192 (inactive) | -0.119 | -1.36 | 1.14 (inactive)
COc1ccc(COC(=O)NN=C2C[C@@H](O)[C@@H](O)[C@@H]3[C@@H]4C(=O)N(C5CCCCC5)C(=O)[C@@H]4CC[C@@H]23)cc1 | 0.524 (inactive) | 0.0499 | -1.07 | -4.36 (inactive)
CCCNC(=O)OC[C@H]1O[C@H](CCON=C2c3cc(OC)ccc3O[C@H](c3cccc(OC)c3)[C@H]2O)C=C[C@@H]1Oc1ccc(OC)cc1 | 0.328 (inactive) | 0.693 | 0.365 | -1.94 (inactive)
CC(CCN1CCCc2nc(C)c(C)cc21)=NOC[C@@H](O)COCc1ccco1 | 4.43 (inactive) | 0.831 | 0.245 | -8.38 (active)

SMILES | composite z-score [1] | composite z-score (XIP peptide (Xip251-270)) | z-score [2] | z-score [3]
CCN1C(=O)[C@H]2[C@H]3[C@H](O)[C@H](O)CC(=NO[C@H](C)c4cn([C@@H]5COC[C@H]5O)nn4)[C@@H]3CC[C@H]2C1=O | 0.0118 (inactive) | -0.629 | 0.202 | -0.803 (inactive)
CC(C)[C@H](NC(=O)OC(C)(C)C)[C@@H](O)CC(=O)C(C)(C)C | -0.232 (inactive) | -0.19 | 0.227 | -0.092 (inactive)
CC(C)(C)N1C(=O)[C@H]2[C@H]3[C@H](O)[C@H](O)CC(=NOC[C@@H](O)COCc4ccco4)[C@@H]3CC[C@H]2C1=O | -0.484 (inactive) | 0.502 | -0.0662 | -2.78 (inactive)
CCOC(=O)[C@H](CC(C)C)NC(=O)CCC1CC(OC(=O)NCCc2ccc(F)cc2)CC2(CCCC(COC(=O)NCCCN3CCCC3=O)O2)O1 (stereo partly specified) | 0.173 (inactive) | 0.74 | -1.82 | -6.3 (inactive)
CO[C@H]1COC(=O)CC=C[C@@H](C)COC(=O)[C@H]2CCCN2C(=O)CC=C[C@H]1C | 0.0735 (inactive) | 0.286 | 0.655 | -0.292 (inactive)
CCOC(=O)CCN1C(=O)[C@H]2[C@H]3[C@H](O)[C@H](O)CC(=O)[C@@H]3CC[C@H]2C1=O | 0.0603 (inactive) | 0.61 | -0.0726 | -2.98 (inactive)
CO[C@@H](C(C)C)[C@@H](C)C1OC(=O)CC1O (stereo partly specified) | 0.51 (inactive) | 0.129 | -1.69 | 0.186 (inactive)
COc1ccc(COC(=O)NN=C2C[C@@H](O)[C@@H](O)[C@@H]3[C@@H]4C(=O)N([C@@H](C)c5ccccc5)C(=O)[C@@H]4CC[C@@H]23)cc1 | -0.216 (inactive) | 0.0452 | -0.503 | -2.18 (inactive)
CCOC(=O)CCN1C(=O)[C@H]2[C@H]3[C@H](O)[C@H](O)CC(=NNC(=O)OCc4ccccc4)[C@H]3CC[C@H]2C1=O | 0.0983 (inactive) | -0.0907 | -0.873 | -3.59 (inactive)
COc1ccc(OC[C@H]2CN3[C@@H](CC[C@@H](C)[C@@H]3c3ccc(Br)cc3)C(=O)O2)cc1 | -0.192 (inactive) | 0.61 | -1.32 | -0.626 (inactive)
CCc1cc2c(nc1CC)CCN(CCC(C)=NOC[C@@H](C)[C@H](OCc1ccccc1)C(C)C)C2 | -0.259 (inactive) | -0.125 | 0.23 | -3.53 (inactive)
OC[C@H]1O[C@H](C#Cc2ccccc2)C=C[C@@H]1O | 0.0849 (inactive) | -0.105 | 0.223 | -2.53 (inactive)
C[C@@H]1CC[C@H]2C(=O)OC(CN3C(=O)c4ccccc4C3=O)CN2[C@H]1c1ccc(Br)cc1 (stereo partly specified) | -0.212 (inactive) | 0.338 | 0.49 | -0.956 (inactive)
CO[C@@H]1COC(=O)[C@H](CCSC)NC(=O)CC=C[C@@H](C)COC(=O)[C@@H]2CCCN2C(=O)CC=C[C@H]1C | 0.665 (inactive) | 0.352 | -0.494 | 0.213 (inactive)
CC(CCC(=O)OC[C@H]1O[C@H](C#Cc2ccccc2)C=C[C@@H]1Oc1ccc(C)cc1)=NO[C@@H](C)c1cc(-c2c(C)cc(C)cc2C)no1 | 0.0185 (inactive) | -0.333 | -1.36 | -1.88 (inactive)
COc1ccc(COC(=O)NN=C2C[C@@H](O)[C@@H](O)[C@@H]3[C@@H]4C(=O)N([C@@H](C)c5ccccc5)C(=O)[C@@H]4CC[C@H]23)cc1 | -0.153 (inactive) | -0.273 | -0.981 | -3.73 (inactive)
C[C@H]1CC[C@H]2C(=O)O[C@H](CO)CN2[C@@H]1c1ccc(Br)cc1 | -0.0442 (inactive) | -0.127 | 0.389 | -3.98 (inactive)
COCCNC(=O)OCC1CCCC2(CC(OC(=O)NCc3cccc4ccccc34)CC(CCC(=O)N[C@@H](C)C(=O)OC)O2)O1 (stereo partly specified) | 0.505 (inactive) | 0.588 | -1.85 | -3.88 (inactive)
CC(C)=CCCC(C)=CCON=C1[C@H]2CCn3c(=O)n(-c4ccccc4)c(=O)n3[C@H]2[C@H](O)[C@@H]2O[C@H]12 | 0.246 (inactive) | 0.598 | -2.23 | -4.57 (inactive)
O=C1[C@H]2[C@H]3[C@H](O)[C@H](O)CC(=NOCc4ccccc4)[C@H]3CC[C@H]2C(=O)N1C1CCCCC1 | 0.288 (inactive) | 0.714 | -0.369 | 0.449 (inactive)
CCOC(=O)[C@H](Cc1ccccc1)NC(=O)CCC1CC(OC(=O)NCc2cccc3ccccc23)CC2(CCCC(COC(=O)NCc3ccc4c(c3)OCO4)O2)O1 (stereo partly specified) | -0.322 (inactive) | 0.818 | 0.721 | -3.19 (inactive)
C#CCCCON=C1C[C@@H](O)[C@@H](O)[C@@H]2[C@@H]3C(=O)N(CC)C(=O)[C@@H]3CC[C@H]12 | 0.835 (inactive) | -0.423 | -0.263 | 0.0042 (inactive)
